In PubChem BioAssay:
A number with no mark means an inactive call. For some assays here: Entries with a potency or affinity are not part of this list. Activity calls are given as the source filed them. Unless noted, how the calls were made is not given here.

Assays:
[1] = antimalarial activity against Dd2 strain (AID 2302;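 active means growth inhibition above 50% at the single 2 µM test dose, taken to imply half-maximal potency below 2 µM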;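 further: 0% = DMSO untreated growth and 100% = chloroquine plus artemisinin killed control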); details: P. falciparum Dd2 in RBCs, LDH growth readout, 72 h; at 2 µM; stronger effect = higher value
[2] = human hepatoma cell viability loss – ATP luminescence, cytotoxicity control for P. falciparum antimalarial project, primary screen (AID 2303;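 active means inhibition above 50%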;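 further: 0% = DMSO wells and 100% = digitonin-killed cells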); details: HepG2 viability, 24-48 h, at 10 µM, stronger effect = higher value
[3] = target: L-lactate dehydrogenase (Plasmodium falciparum (isolate CDC / Honduras)) (UniProt Q27743); assay: PfLDH activity inhibition – cell lysate, 3D7 strain, counter-screen for P. falciparum growth inhibition project (AID 2304);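 further: 0% = vehicle and 100% = reference inhibitor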; details: P. falciparum 3D7 crude extract, LDH APAD/NBT absorbance; at 2 µM; stronger effect = higher value
[4] = inhibition of 3D7 malaria parasite growth – strain 3D7 (AID 2306);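 further: 0% = DMSO wells and 100% = chloroquine plus artemisinin control wells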; details: P. falciparum 3D7 erythrocytic growth, LDH absorbance, 72 h; at 2 µM; stronger effect = higher value
[5] = target: Calcium-dependent protein kinase 1 (Plasmodium falciparum (isolate 3D7)) (UniProt P62344); assay: PfCDPK1 kinase inhibitors, biochemical, TCAMS library (AID 1159585; cut-off not given, nearly all actives have IC50 up to about 0.98 µM;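 further: inhibitors leave more ATP so luminescence rises with inhibition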); details: recombinant PfCDPK1, Kinase-Glo ATP depletion luminescence
[6] = target: Plasmodium falciparum protein kinase 6 (PK6, PF3D7_1337100) (UniProt Q8IDW1); assay: PfPK6 kinase inhibitors, biochemical, TCAMS library (AID 1159586); details: recombinant PfPK6, Kinase-Glo ATP depletion luminescence
[7] = target: Protein kinase 7 (PK7), Plasmodium falciparum 3D7 (PF3D7_0213400) (UniProt Q7YTF7); assay: inhibition of Plasmodium PK7 catalytic activity – biochemical, TCAMS antimalarial set, Kinase-Glo luminescence (AID 1159587); details: recombinant PfPK7, Kinase-Glo ATP depletion luminescence
[8] = target: Calcium-dependent protein kinase 4 (Plasmodium falciparum (isolate 3D7)) (UniProt Q8IBS5); assay: PfCDPK4 kinase inhibitors, biochemical, TCAMS library (AID 1159588; cut-off not given, nearly all actives have IC50 up to about 0.91 µM); details: recombinant PfCDPK4, Kinase-Glo ATP depletion luminescence
Sequence of Calcium-dependent protein kinase 4 (Plasmodium falciparum (isolate 3D7)) (Q8IBS5 whole entry, looked up): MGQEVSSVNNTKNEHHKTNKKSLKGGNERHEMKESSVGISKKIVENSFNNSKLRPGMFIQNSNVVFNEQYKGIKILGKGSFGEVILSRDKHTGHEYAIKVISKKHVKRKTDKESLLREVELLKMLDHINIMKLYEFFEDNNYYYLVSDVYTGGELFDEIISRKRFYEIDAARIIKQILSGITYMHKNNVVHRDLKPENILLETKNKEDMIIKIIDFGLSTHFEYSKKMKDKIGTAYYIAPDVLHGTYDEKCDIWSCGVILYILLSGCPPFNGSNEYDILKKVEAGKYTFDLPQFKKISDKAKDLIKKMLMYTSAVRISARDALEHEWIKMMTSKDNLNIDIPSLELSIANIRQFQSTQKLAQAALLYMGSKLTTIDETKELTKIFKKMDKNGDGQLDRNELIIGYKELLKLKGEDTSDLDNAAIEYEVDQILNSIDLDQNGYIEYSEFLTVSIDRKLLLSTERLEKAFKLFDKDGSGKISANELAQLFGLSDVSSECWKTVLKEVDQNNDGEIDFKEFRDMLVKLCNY

Sequence of Calcium-dependent protein kinase 1 (Plasmodium falciparum (isolate 3D7)) (P62344 whole entry, looked up): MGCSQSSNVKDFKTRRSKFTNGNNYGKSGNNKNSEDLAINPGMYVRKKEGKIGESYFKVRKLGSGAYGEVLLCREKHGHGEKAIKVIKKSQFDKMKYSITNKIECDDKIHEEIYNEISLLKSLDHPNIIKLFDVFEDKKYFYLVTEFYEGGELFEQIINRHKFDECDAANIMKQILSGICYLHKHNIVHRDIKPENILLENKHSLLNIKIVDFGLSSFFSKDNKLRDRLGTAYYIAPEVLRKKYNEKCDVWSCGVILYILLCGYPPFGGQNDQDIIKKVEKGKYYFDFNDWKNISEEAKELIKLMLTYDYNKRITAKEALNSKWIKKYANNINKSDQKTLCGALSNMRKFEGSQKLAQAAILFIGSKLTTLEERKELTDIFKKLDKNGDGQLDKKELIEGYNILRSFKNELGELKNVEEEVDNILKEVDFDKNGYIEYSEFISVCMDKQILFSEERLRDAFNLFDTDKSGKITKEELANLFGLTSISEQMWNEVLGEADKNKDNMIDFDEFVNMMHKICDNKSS
Sequence of L-lactate dehydrogenase (Plasmodium falciparum (isolate CDC / Honduras)) (Q27743 whole entry, looked up): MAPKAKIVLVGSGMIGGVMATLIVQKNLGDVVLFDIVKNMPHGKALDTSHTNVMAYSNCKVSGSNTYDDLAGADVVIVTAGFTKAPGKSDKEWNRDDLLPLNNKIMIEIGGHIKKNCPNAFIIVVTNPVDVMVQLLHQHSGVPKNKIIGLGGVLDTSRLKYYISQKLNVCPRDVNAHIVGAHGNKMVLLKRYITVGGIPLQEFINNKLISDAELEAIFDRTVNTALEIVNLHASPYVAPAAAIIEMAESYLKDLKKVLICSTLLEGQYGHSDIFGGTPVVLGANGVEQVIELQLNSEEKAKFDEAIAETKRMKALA
Sequence of Plasmodium falciparum protein kinase 6 (PK6, PF3D7_1337100) (Q8IDW1 1-305): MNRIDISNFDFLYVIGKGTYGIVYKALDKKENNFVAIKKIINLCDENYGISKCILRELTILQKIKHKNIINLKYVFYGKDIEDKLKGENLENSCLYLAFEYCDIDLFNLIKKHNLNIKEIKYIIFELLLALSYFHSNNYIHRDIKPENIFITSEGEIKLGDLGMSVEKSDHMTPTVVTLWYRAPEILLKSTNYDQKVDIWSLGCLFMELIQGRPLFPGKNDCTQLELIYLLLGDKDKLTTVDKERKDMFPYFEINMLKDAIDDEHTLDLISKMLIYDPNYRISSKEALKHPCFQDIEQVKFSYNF
Sequence of Protein kinase 7 (PK7), Plasmodium falciparum 3D7 (PF3D7_0213400) (Q7YTF7 1-343): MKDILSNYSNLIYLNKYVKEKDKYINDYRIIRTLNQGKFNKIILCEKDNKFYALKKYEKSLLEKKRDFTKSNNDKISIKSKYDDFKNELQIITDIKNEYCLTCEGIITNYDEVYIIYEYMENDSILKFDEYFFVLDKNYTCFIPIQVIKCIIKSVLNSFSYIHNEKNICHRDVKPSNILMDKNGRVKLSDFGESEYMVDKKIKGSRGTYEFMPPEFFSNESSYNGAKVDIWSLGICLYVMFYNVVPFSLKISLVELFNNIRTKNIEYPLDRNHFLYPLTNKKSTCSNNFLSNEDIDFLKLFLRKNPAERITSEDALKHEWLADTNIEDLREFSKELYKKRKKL

SMILES	growth inhibition [1]	inhibition [2]	inhibition [3] [%]	growth inhibition [4]	outcome [5]	outcome [6]	outcome [7]	outcome [8]
CC(C)(C)c1ccc(CN2CCC(NC(=O)c3ccc(-c4cccc(Cl)c4)s3)CC2)cc1	47%	36%	5	99% (active)	inactive	inactive	inactive	inactive
COc1ccc2ncc(F)c(CCN3CCC(NCc4cc5c(cn4)OCCS5)CC3)c2c1	40%	4%	-6	89% (active)	inactive	inactive	inactive	inactive
CS(=O)(=O)NCCCNCc1ccc(-c2ccc(-c3nc4ccc(C(F)(F)F)cc4[nH]3)cc2)cc1	83% (active)	25%	1	100% (active)	inactive	inactive	inactive	inactive
COc1cc2ncnc(Nc3ccc(OCc4ccccc4)c(C(F)(F)F)c3)c2cc1OC	78% (active)	8%	3	101% (active)	inactive	inactive	inactive	inactive
NS(=O)(=O)c1cccc(Br)c1	-5%	0%	0	98% (active)	inactive	inactive	inactive	inactive
CC1(C)CCNc2cc(NC(=O)c3ccc(-c4ncccc4C(F)(F)F)cc3)ccc21	86% (active)	7%	-3	97% (active)	inactive	inactive	inactive	inactive
COc1ccc2nccc([C@@H](O)CN3CCC(NCc4cc5cc(Cl)ccc5[nH]4)CC3)c2c1	64% (active)	27%	5	99% (active)	inactive	inactive	inactive	inactive
COc1cc2c(cc1OC)CC(NCCCCCCNCCc1ccc(Cl)cc1)CC2 (stereo not given)	-1%	50% (active)	1	98% (active)	inactive	inactive	inactive	inactive
CCc1cc2c(O)c([N+](=O)[O-])c(=O)oc2cc1OCCCCCOc1cc2oc(=O)c([N+](=O)[O-])c(O)c2cc1CC	0%	11%	-1	99% (active)	inactive	inactive	inactive	inactive
CN1CCCC1CNS(=O)(=O)c1ccc(C(=O)NCC2CC2)cc1 (stereo not given)	-7%	17%	-1	91% (active)	inactive	inactive	inactive	inactive
O=C(Nc1ccsc1)Nc1cccc(-c2ccc(-c3nc4ccc(C(F)(F)F)cc4[nH]3)cc2)c1	36%	45%	-2	99% (active)	inactive	inactive	inactive	inactive
O=C(Nc1cccc(-c2ccc(-c3nc4ccc(F)cc4[nH]3)cc2)c1)Nc1ccc(F)c(F)c1F	98% (active)	53% (active)	3	98% (active)	inactive	inactive	inactive	inactive
CCCCCCNC[C@@H](O)[C@H](Cc1ccccc1)NC(=O)c1cc(NCC)cc(N2CCCCS2(=O)=O)c1	98% (active)	5%	-5	100% (active)	inactive	inactive	inactive	inactive
C[C@H](Cc1ccc(OCCCCCCCOc2ccc(C[C@@H](C)NC[C@H](O)c3cccc(Cl)c3)cc2)cc1)NC[C@H](O)c1cccc(Cl)c1	97% (active)	99% (active)	-6	99% (active)	inactive	inactive	inactive	inactive
CCCC(C)Nc1nc(C)cc(N[C@@H](CC(C)C)C(=O)NCCc2ccccc2)n1 (stereo not given in full)	51% (active)	9%	-2	96% (active)	inactive	inactive	inactive	inactive
CNC(=O)c1ccc2nc(C3CC3)n(CC3CCN(S(=O)(=O)c4cccc(Cl)c4)CC3)c2c1	100% (active)	-6%	3	100% (active)	inactive	inactive	inactive	inactive
Nc1cccc(CNCc2ccc(-c3cccc(-c4nc5ccc(C(F)(F)F)cc5[nH]4)c3)cc2)c1	100% (active)	60% (active)	-2	100% (active)	inactive	inactive	inactive	inactive
CC(Cc1ccc(C(=O)N2CCN(C(=O)c3ccc(CC(C)NCCc4cccc(Cl)c4)cc3)CC2)cc1)NCCc1cccc(Cl)c1 (stereo not given)	85% (active)	99% (active)	-4	101% (active)	inactive	inactive	inactive	inactive
Cc1ccccc1N1CCN(c2ccc(C(=O)NC3CC3)cn2)CC1	96% (active)	14%	0	96% (active)	inactive	inactive	inactive	inactive
O=C(c1cccc(-c2ccc(-c3nc4ccc(C(F)(F)F)cc4[nH]3)cc2)c1)N1CCCCC1CN1CCC(O)C1 (stereo not given)	101% (active)	19%	4	92% (active)	inactive	inactive	inactive	inactive

SMILES	growth inhibition [1]	inhibition [2]	inhibition [3] [%]	growth inhibition [4]	outcome [5]	outcome [6]	outcome [7]	outcome [8]
O=C(NC1CCN(Cc2ccccc2)CC1)c1cc(-c2ccncc2)nc2ccc(Cl)cc12	27%	17%	0	97% (active)	inactive	inactive	inactive	inactive
O=C(Nc1cccc(-c2cc3ccccc3[nH]2)c1)C1CCN(Cc2ccccc2O)CC1	25%	34%	-1	95% (active)	inactive	inactive	inactive	inactive
CCCCN1CC[C@@H](CCC(O)c2ccnc3ccc(OCCC(C)C)cc23)[C@@H](CC)C1 (stereo not given in full)	90% (active)	22%	2	94% (active)	inactive	inactive	inactive	inactive
Cc1ccc2nc(C)cc(NN=CC=Cc3ccccc3)c2c1	28%	0%	4	92% (active)	inactive	inactive	inactive	inactive
O=C(Nc1ccc([N+](=O)[O-])cc1Cl)c1cc2ccccc2cc1O	28%	6%	0	94% (active)	inactive	inactive	inactive	inactive
Cc1cccc2[nH]c(-c3ccc(-c4cccc(NC(=O)COc5ccccc5C(N)=O)c4)s3)nc12	19%	80% (active)	-6	99% (active)	inactive	inactive	inactive	inactive
CCOc1cc(NCCSCc2nc[nH]c2C)nc2ccccc12	10%	4%	1	92% (active)	inactive	inactive	inactive	inactive
c1ccc2c(CNc3nc(NCC4CCCCC4)nc4nc[nH]c34)cccc2c1	44%	-2%	-2	89% (active)	inactive	inactive	inactive	inactive
O=C(NCCNc1ccnc2cc(Cl)ccc12)c1ccccc1F	98% (active)	30%	0	99% (active)	inactive	inactive	inactive	inactive
COc1ccc(CNc2nc(NCc3ccc(C(F)(F)F)cc3)c3cc(OC)c(OC)cc3n2)cc1OC	100% (active)	80% (active)	-3	103% (active)	inactive	inactive	inactive	inactive
O=C1COC(c2ccccc2)(c2ccccc2)CN1CC1CCN(Cc2ccc(O)cc2Cl)C1 (stereo not given)	81% (active)	53% (active)	2	85% (active)	inactive	inactive	inactive	inactive
COc1cc2[nH]c(-c3ccc(O)cc3)c(C)c(=O)c2c(OC)c1OC	94% (active)	1%	0	100% (active)	inactive	inactive	inactive	inactive
COc1ccc(C(=O)Nc2cc(Cl)c3c(c2)C2CCCN2CC3)cc1C(F)(F)F (stereo not given)	33%	35%	-1	99% (active)	inactive	inactive	inactive	inactive
O=C(/C=C/c1ccc(C(F)(F)F)cc1)NCCCCCN1CCCN(C(=O)Nc2ccc(Cl)c(Cl)c2)CC1	17%	89% (active)	0	100% (active)	inactive	inactive	inactive	inactive
CN1CCN(c2ccc(Nc3nc(N)c4ccn(C5CCC5)c4n3)cc2)CC1	47%	-3%	2	93% (active)	inactive	inactive	inactive	inactive
Cc1cc(Cl)ccc1OC(C)C(=O)N1CCc2ccccc21 (stereo not given)	78% (active)	8%	-2	94% (active)	inactive	inactive	inactive	inactive
CCCCCn1c(Sc2ccc(C#N)c([N+](=O)[O-])c2)nnc1-c1cccc(Cl)c1	75% (active)	4%	-2	95% (active)	inactive	inactive	inactive	inactive
Cc1cc(CNCCCCCCNCc2ccc(-c3ccccc3)cc2)ccc1O	-2%	90% (active)	-3	98% (active)	inactive	inactive	inactive	inactive
CC(C)(C)c1ccc(CNC(=O)c2ccc(-c3nc4ccc(C(C)(C)C)cc4[nH]3)cc2)cc1	49%	21%	3	96% (active)	inactive	inactive	inactive	inactive
CCOC(=O)C1=C(C)NC2=C(C(=O)C(C(=O)OC)C(C)C2)C1c1cc(Br)c(OCC)c(OC)c1 (stereo not given)	99% (active)	8%	0	101% (active)	inactive	inactive	inactive	inactive
